According to PubChem BioAssay AID1159580 (chemical genetic matrix, 2015):
Several values for one entry are separate records, joined by “and”; a condition that tells them apart may be missing. Identical values can stand only once. The whole screen tested about 5,500 compounds, of which about 2,000 (36%) were called active. Another 18% or so got no clear call; they are omitted. Cut-off read from the data, not from the text of the source: active = normalized growth mostly below about 0.91 (no sharp cut-off); inconclusive = no clear call, values can overlap the other calls; inactive = mostly above about 0.92. The list shows a part of the results.

Test: chemical genetic growth profiling, strain panel (AID 1159580);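 note: tested at 20 µM; growth read once vehicle control cultures reached saturation at 30 °C; 1 = growth at the plate median or of vehicle wells; lower values mean less growth of the strain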
Settings: S. cerevisiae deletion strains, growth OD

Measured: normalized growth

CCC1(CC)C(=O)C=CNC1=O
inactive: locus YAL021C, strain ccr4, hits give low values 0.998 | locus YAL026C, strain drs2, hits give low values 0.996 | locus YAL030W, strain snc1, hits give low values 1 | locus YBL061C, strain skt5, hits give low values 1.01 | locus YBR009C, strain hhf1, hits give low values 1.02 | locus YBR021W, strain FUR4, hits give low values 1.02 | locus YBR023C, strain chs3, hits give low values 0.994 | locus YBR171W, strain sec66, hits give low values 0.985 | locus YBR229C, strain ROT2, hits give low values 1.01 | locus YBR231C, strain swc5, hits give low values 0.997 | locus YBR279W, strain paf1, hits give low values 1 | locus YCL011C, strain gbp2, hits give low values 0.992 | locus YCL016C, strain dcc1, hits give low values 0.998 | locus YCL029C, strain bik1, hits give low values 1.01 | locus YCL061C, strain MRC1, hits give low values 0.999 | locus YCL069W, strain vba3, hits give low values 0.993 | locus YCR088W, strain abp1, hits give low values 0.986 | locus YDL005C, strain med2, hits give low values 0.999 | locus YDL035C, strain GPR1, hits give low values 1.02 | locus YDL040C, strain nat1, hits give low values 0.999 | locus YDL074C, strain BRE1, hits give low values 0.977 | locus YDL101C, strain DUN1, hits give low values 1 | locus YDL134C, strain PPH21, hits give low values 1.03 | locus YDL185W, strain tfp1, hits give low values 1.02 | locus YDL192W, strain arf1, hits give low values 1.01 | locus YDR001C, strain nth1, hits give low values 0.997 | locus YDR069C, strain doa4, hits give low values 1.02 | locus YDR101C, strain arx1, hits give low values 0.988 | locus YDR137W, strain rgp1, hits give low values 1.03 | locus YDR159W, strain sac3, hits give low values 1.02 | locus YDR162C, strain NBP2, hits give low values 1.02 | locus YDR195W, strain ref2 0.985 | locus YDR297W, strain sur2, hits give low values 0.995 | locus YDR318W, strain mcm21, hits give low values 1.01 | locus YDR334W, strain swr1, hits give low values 0.959 | locus YDR335W, strain msn5, hits give low values 0.997 | locus YDR388W, hits give low values 1.01 | locus YDR392W, strain spt3, hits give low values 0.945 | locus YDR502C, strain sam2, hits give low values 0.995 | locus YEL003W, strain gim4, hits give low values 0.994 | locus YEL037C, strain rad23, hits give low values 0.991 | locus YEL061C, strain CIN8 (second series), hits give low values 0.992 | locus YEL061C, strain CIN8, hits give low values 1 | locus YER015W, strain faa2, hits give low values 1 | locus YER016W, strain bim1, hits give low values 0.999 | locus YER110C, hits give low values 1.03 | locus YER111C, strain swi4, hits give low values 1.01 | locus YER155C, strain BEM2 (second series), hits give low values 0.992 | locus YER155C, strain BEM2, hits give low values 1 | locus YER167W, strain BCK2, hits give low values 1.02 | locus YFR010W, strain ubp6, hits give low values 0.985 | locus YGL078C, strain dbp3, hits give low values 1.02 | locus YGL086W, strain mad1, hits give low values 0.99 | locus YGL167C, strain pmr1, hits give low values 1 | locus YGL173C, strain kem1, hits give low values 1.01 | locus YGL227W, strain vid30, hits give low values 1 | locus YGL240W, strain doc1, hits give low values 1.02 | locus YGL248W, strain PDE1, hits give low values 0.987 | locus YGL253W, strain hxk2, hits give low values 0.985 | locus YGR078C, strain PAC10, hits give low values 0.97 | locus YGR135W, strain pre9, hits give low values 1.05 | locus YGR252W, strain gcn5, hits give low values 0.996 | locus YHR013C, strain ard1, hits give low values 1.03 | locus YHR027C, strain rpn1, hits give low values 0.982 | locus YHR030C, strain SLT2, hits give low values 1.01 and 1 | locus YHR079C, strain IRE1 (second series), hits give low values 1.01 | locus YHR079C, strain IRE1, hits give low values 1.01 | locus YHR094C, strain hxt1, hits give low values 1.02 | locus YHR129C, strain ARP1, hits give low values 1.01 | locus YHR142W, strain chs7, hits give low values 0.964 | locus YHR200W, strain rpn10, hits give low values 1.01 | locus YIL066C, strain RNR3, hits give low values 0.996 | locus YIL073C, strain SPO22, hits give low values 1.07 | locus YIL125W, strain kgd1, hits give low values 0.999 | locus YIR030C, strain dcg1, hits give low values 1.01 | locus YJL092W, strain hpr5, hits give low values 0.992 | locus YJL095W, strain BCK1 (second series), hits give low values 0.996 | locus YJL095W, strain BCK1, hits give low values 0.976 and 1.01 | locus YJL115W, strain asf1, hits give low values 0.973 | locus YJL129C, strain trk1, hits give low values 0.993 | locus YJL134W, strain LCB3, hits give low values 1 | locus YJL154C, strain vps35, hits give low values 0.983 | locus YJL164C, strain tpk1, hits give low values 1.01 | locus YJL166W, strain qcr8, hits give low values 1 | locus YJL168C, strain set2, hits give low values 1 | locus YJL187C, strain SWE1 (second series), hits give low values 0.982 | locus YJL187C, strain SWE1, hits give low values 1.01 | locus YJR043C, strain POL32, hits give low values 0.994
